An excerpt weighted towards active compounds, which were near 9.2% of everything screened.
ELG1 repair inh – qHTS screen for small molecules that inhibit ELG1-dependent DNA repair in human embryonic kidney (HEK293T) cells expressing luciferase-tagged ELG1; HEK293T ELG1-luciferase reporter, luminescence, 16 h; DNA damage induced by 5-fluorouridine; Potency, µM (highest dose often 46.1 µM), for the others: at the highest dose activity change, negative = inhibition, actives largely listed as inhibitors; 330,000 tested, 2.3% active; AID 504467, 2011; note: % is set by controls: 0 for no effect and ±100 for the full control effect; nearly all actives have a fitted effect of over 55% in size
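Cells (2,000 per well) received 5-fluorouridine plus test compound or DMSO and were incubated 16 hr at 37 °C, 5% CO2. Luciferase activity was read by luminescence 30 min after ONE-Glo addition; signal suppression marked inhibition of damage-induced ELG1 function.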
SMN2 splice enh – qHTS Assay for Enhancers of SMN2 Splice Variant Expression; HEK293 SMN2-luciferase splicing reporter, luminescence, 30-36 h; Potency, µM (doses to about 46.1 µM), without a hit: at the top dose activity change, positive = activation, actives largely listed as activators; 210,000 tested, 2.8% active; AID 1458, 2008; note: % of control where 0% means no effect; nearly all actives have a fitted effect of over 55% in size
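HEK293 cells carry an SMN2 minigene-luciferase reporter in which exon 7 inclusion puts luciferase in frame. Cells were seeded at 2000 cells/well, attached for 10-12 hours, then exposed to compounds for 30-36 hours at 37C before ONE-Glo luminescence.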
NPC1 prom act – qHTS Assay for NPC1 Promoter Activators | Huh7 NPC1 promoter luciferase reporter, 24 h | Potency, µM (top dose mostly 9.22 µM), for inactives: top-dose activation, usual class: activators | 320,000 tested, 2.4% active; note: % of control where 0% means no effect; nearly all actives have a fitted effect of over 60% in size
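Luminescence read-out of NPC1 promoter-driven luciferase in stably transfected Huh7 cells; compounds delivered in DMSO and left 24 h at 37C, 5% CO2, qHTS titration format.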
ELG1 genotoxic – qHTS screen for small molecules that induce genotoxicity in human embryonic kidney (HEK293T) cells expressing luciferase-tagged ELG1; HEK293T ELG1-luciferase reporter, luminescence, 16 h; Potency, µM (titrated, usually from 46 µM), for the others: at the highest dose activity change, positive = activation, most hits filed as activators; 330,000 tested, 1.3% active; AID 504466, 2011; note: % of control where 0% means no effect; nearly all actives have a fitted effect of over 60% in size
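After overnight (16 hr) compound treatment at 37 °C, ELG1-luciferase HEK293T cells were lysed with ONE-Glo; luminescence quantified 30 min later at room temperature.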
Rab9 promoter act – qHTS Assay for Rab9 Promoter Activators. Huh7 Rab9 promoter-luciferase reporter, luminescence, 24 h. Potency, µM (doses to about 9.22 µM), without a hit: at the highest dose activation, negative = inhibition, most hits filed as activators. 320,000 tested, 2.8% active. AID 485297, 2010; note: % of control where 0% means no effect; nearly all actives have a fitted effect of over 60% in size
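Stable Rab9-luc Huh7, 1500 cells/well, 2 h settle; cmpd in DMSO, 24 h, 37 °C/5% CO2; luciferase reagent 10 min RT; luminescence.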
FLuc counter – qHTS profiling assay for firefly luciferase inhibitor/activator using purifed enzyme and Km concentrations of substrates (counterscreen for miR-21 project) | Luciferin 4-monooxygenase (Photinus pyralis), P08659 | purified FLuc, Km substrates, luminescence inhibition | Potency, µM (series often up to 57.5 µM), inactives show top-dose activity change, negative = inhibition, hits mostly inhibitors | 360,000 tested, 6.9% active | AID 588342, 2011;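 note: plate controls were vehicle for no effect and reference inhibitor for full effect; nearly all actives have a fitted effect of over 55% in size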
Target sequence (P08659 whole entry, looked up): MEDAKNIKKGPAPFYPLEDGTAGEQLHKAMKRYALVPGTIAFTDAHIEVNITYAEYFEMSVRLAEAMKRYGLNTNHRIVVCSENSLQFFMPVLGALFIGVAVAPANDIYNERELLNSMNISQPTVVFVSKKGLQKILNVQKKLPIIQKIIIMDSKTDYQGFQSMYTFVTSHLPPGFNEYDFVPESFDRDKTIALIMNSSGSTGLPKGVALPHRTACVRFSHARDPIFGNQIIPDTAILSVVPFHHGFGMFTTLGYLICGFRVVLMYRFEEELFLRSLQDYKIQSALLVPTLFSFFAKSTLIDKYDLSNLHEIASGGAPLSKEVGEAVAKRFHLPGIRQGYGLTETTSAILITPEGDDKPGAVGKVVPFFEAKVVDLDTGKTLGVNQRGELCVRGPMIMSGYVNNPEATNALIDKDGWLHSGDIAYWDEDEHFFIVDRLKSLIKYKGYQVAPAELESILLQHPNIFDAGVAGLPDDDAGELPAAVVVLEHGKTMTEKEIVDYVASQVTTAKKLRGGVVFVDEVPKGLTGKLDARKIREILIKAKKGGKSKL
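Purified P. pyralis luciferase, 10 nM final, with Km-level 10 uM D-luciferin and 10 uM ATP in 50 mM Tris acetate pH 7.5, 10 mM Mg acetate, 0.01% Tween-20, 0.05% BSA; 6-point qHTS titration about 60 µM downward; luminescence read.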
* hit, by the source's call; ? = inconclusive; . = no result shown; [ ] = dose if it differs, or a comment. Calls come from the whole dose curve; as a rule, active = well fitted curve in the direction sought with a large enough effect; inconclusive = small, poorly fitted or top-dose-only effect, or another doubt; inactive = no such curve, though single readings can be large; an effect the other way counts as inactive or inconclusive. Potency is the fitted concentration of half-maximal effect.

SMILES	ELG1 repair inh	SMN2 splice enh	NPC1 prom act	ELG1 genotoxic	Rab9 promoter act	FLuc counter
O=C(CSc1nnc(NC(=O)c2ccc(F)cc2)s1)NC1CCCC1	?	.	?	?	3.5µM*	2.4µM*
O=C(Nc1ccccc1N1CCOCC1)c1cc(=O)[nH]c2ccccc12	-1%	.	-12%	0%	1%	-1%
CN(C)c1ccc(C2NC(=O)c3ccccc3N2)cc1 (stereo not drawn)	?	.	11%	?	17%	9.5µM*
CCC(=O)N1CCN(c2ccc(NC(=O)c3cc4ccccc4o3)cc2)CC1	?	-29%	1%	-3%	-2%	?
COc1cc2c(cc1OC)CN(C(=O)C(CCSC)NS(=O)(=O)c1ccc(C)cc1)CC2 (stereo not drawn)	0%	.	3%	-2%	22%	-2%
N/C(=N\OC(=O)COc1ccc(Cl)cc1Cl)c1ccncc1	?	.	2.8µM*	?	0.63µM*	3µM*
COc1ccc(NC(=O)c2ccccc2SC)c(OC)c1	15%	-1%	-6%	2%	-6%	-13%
COCCCNC(=O)Cc1c(C)c2c(cc(C)c3c(C(C)(C)C)coc32)oc1=O	0%	.	-11%	-4%	-20%	11µM*
CC(/C=C/c1ccccc1)=N\Nc1ccccc1[N+](=O)[O-]	?	19%	4µM*	14%	?	7.6µM*
N/C(=N\OC(=O)c1cccc2ccccc12)c1ccncc1	?	.	2%	?	-2%	24µM*
COc1ccc(/C=C/C(=O)N(C(C)C)C(C)C)cc1Br	0%	7%	4%	?	0%	-13%
COc1ccc(NC(=O)c2c(-c3ccc(C)cc3)nnc3ccccc23)cc1OC	.	.	.	.	.	-9%
Cc1c(/C=C/C(=O)c2ccc(C(C)C)cc2)cnn1C	?	-15%	11%	?	?	1.9µM*
CCOc1ccc(NC2=C(OC)C(=O)c3ccccc3C2=O)cc1	24%	-26%	15%	0%	3%	17µM*
Cc1oc(-c2ccccc2)cc1C(=O)Nc1cccc(/C=C/C(=O)O)c1	0%	3%	-1%	1%	-1%	15µM*
COc1ccccc1CNC(=O)c1cnc(N(C)C)nc1	.	.	.	.	.	-4%
CCn1c(SCC(=O)Nc2nc(-c3ccc(C)cc3)cs2)nnc1-c1ccccc1	26µM*	-24%	0%	-10%	-24%	24µM*
Cc1ccc(C(=O)N[C@@H](C)CN2C3=NC[C@H](C)N3C[C@H]2Cc2ccc(O)cc2)cc1Br	-1%	.	-2%	-1%	-9%	7%
CCOC(=O)c1cnn(-c2ccccc2)c1-c1ccncc1	-25%	.	-3%	-7%	-7%	2%
Cc1ccc(C(=O)Nc2c(-c3ccccc3)nc3ccccn23)cc1	.	-17%	.	.	.	-1%
CCOc1ccc(CCNC(=O)c2cc3c(=O)[nH]c4ccc(C)cc4c3s2)cc1OCC	.	-3%	.	.	.	3%
CC1CCN(C(=O)Nc2ccc3nsnc3c2)CC1	0%	13%	?	?	4.5µM*	13µM*
COc1ccc(NC(=O)C(C)n2nc(C)c3c(C)n(-c4ccccc4)nc3c2=O)cc1Cl (stereo not drawn)	.	.	.	.	.	-2%
CC(Oc1ccc2c3c(c(=O)oc2c1)CCC3)C(=O)NCc1cccnc1 (stereo not drawn)	22%	.	-3%	2%	-6%	0%
CCOC(=O)c1sc(NC(=O)c2ccc(C)s2)cc1C	?	22µM*	?	18%	1.1µM*	0.85µM*
SMILES	ELG1 repair inh	SMN2 splice enh	NPC1 prom act	ELG1 genotoxic	Rab9 promoter act	FLuc counter
Cn1cccc1/C=N/NC(=O)c1sc2cc(Cl)ccc2c1Cl	16%	.	-2%	11%	1%	0%
Cc1ccsc1CN(C)C(=O)C1CCC(=O)N(CCc2cccc(F)c2)C1 (stereo not drawn)	?	.	?	?	22%	15µM*
Cc1csc(SCC(=O)c2c(N)n(CC(C)C)c(=O)n(C)c2=O)n1	18µM*	-60%	1%	-11%	-18%	-4%
O=C(COc1ccc(Cl)cc1Cl)Nc1cccc(-c2ccc(N3CCOCC3)nn2)c1	?	.	?	1.8µM*	1µM*	0.43µM*
O=C(NCCN1C(=O)S/C(=C\c2ccccc2)C1=O)c1cc(S(=O)(=O)N2CCOCC2)c(Cl)cc1Cl	15µM*	-34%	0%	-3%	-3%	1%
O=c1[nH]c(CSc2ccccn2)nc2ccccc12	?	11µM*	2.5µM*	?	2.8µM*	13µM*
O=C(C1=C(c2ccccc2)C(=O)c2ccccc2C1=O)c1ccccc1	6.5µM*	-109%	-1%	-11%	-3%	5%
Cc1ccc2c(c1)nnn2C1CCN(CC(=O)N(c2ccccc2)c2ccccc2)CC1	16µM*	.	-9%	-13%	-5%	-1%
CC(C)CCNC(=O)c1ccc(-c2ccccc2)cc1	?	7.9µM*	?	?	3.5µM*	9.5µM*
CCOc1ccc(CCNC(=O)c2cc3c(C)nccc3[nH]c2=O)cc1OCC	21µM*	.	-4%	-12%	-14%	-2%
CCc1c(C)sc(NC(=O)c2cc3nc(-c4ccc(OC)cc4)cc(C(F)(F)F)n3n2)c1C(=O)OC	.	11%	.	.	.	0%
c1csc(-c2nc(CN3CCSCC3)cs2)c1	?	.	?	2.6µM*	0.4µM*	2.4µM*
COc1nc(-c2ccccc2)nnc1-c1ccccc1	?	13µM*	?	8.2µM*	3.2µM*	5.4µM*
COc1ccc(CCNC(=O)c2ccccc2NC(=O)C2=C(C)OCCS2)c(OC)c1	18µM*	.	-7%	-13%	-3%	?
CCCC(=O)Nc1nnc(CCc2ccccc2)s1	22%	.	4%	-3%	5%	-5%
CCOc1ccccc1N1CCN(C(=O)c2cc(-c3cc(OC)ccc3OC)nc3ccccc23)CC1	6.5µM*	.	-3%	-22%	2%	-16%
COCCn1c(C)cc(/C=C2/SC(=O)N(C(C)C(=O)OC)C2=O)c1C (stereo not drawn)	?	.	1.4µM*	8.2µM*	1.6µM*	2.4µM*
CCOC(=O)Cc1c(C)nc2c(-c3cccc(Br)c3)c[nH]n2c1=O	16µM*	-88%	2%	-11%	1%	21µM*
CCOc1ccc2cc(C(=O)NCc3ccccc3)c(=N)oc2c1	?	.	0%	?	-6%	21µM*
COc1ccc(OC)c(NC(=O)Nc2cccnc2)c1	-5%	.	3%	-2%	-1%	-16%
COc1ccc(CN2C(=O)CS/C2=N/N=C/c2ccccc2)cc1	22%	.	16%	?	23%	17µM*

High-throughput results (PubChem BioAssay)
